Our source for the growth values is PubChem BioAssay (NCI).

Assay in all cases: NCI-60 one-dose screen, 48 h (100 = growth as untreated, 0 = no growth, -100 = all killed)
What all share (details): 10 µM unless noted

Assay [1] relates to DU-145 prostate.
Assay [2] relates to K-562 leukemia.
The test system of assay [3] is MALME-3M melanoma.
Assay [4] relates to MDA-MB-231 breast.
Assay [5] concerns RXF 393 renal.
The subject of assay [6] is SF-268 CNS.
The test system of assay [7] is SF-295 CNS.
In assay [8] the test system is SF-539 CNS.
For assay [9], the system named is UACC-257 melanoma.
In assay [10] the test system is M14 melanoma.

Structures are written as SMILES. The panel holds about 83,000 compounds, 20% with a hit somewhere; the sample as a whole holds those more often.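 Single-dose data. Exposure time 48 hours. Values below 10 considered active.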 A number with no mark means an inactive call. Activity calls are given as the source filed them.

Take `O=C(c1cnn2c1NC(c1ccc(F)cc1)C2)N1CCCCC1` (stereo not given): the growth is 103% in assay [1]; 103% in [2]; 97.7% in assay [3]; 106% in [4]; 111% in assay [5]; 96.7% in [6]. The growth in assay [7] was 103%; in [8] it was 97.8%; in assay [9] it was 96.3%; in [10] it was 101%.

Turning to `COc1ccc(OC)c(/C=C2\Oc3cc(O)ccc3C2=O)c1`, the growth in assay [1] was 77.5%; in assay [2], 93.2%; in assay [3], 76%; in assay [4], 103%; in assay [5], 80.5%; in [6], 87.3%. Besides, the growth is 98.6% in assay [7], 95.4% in assay [8], 103% in assay [9] and 73.2% in assay [10].

Take `Cc1c(C(=O)Nc2nc(-c3ccccc3)cs2)nnn1-c1cccc2ccccc12`: the growth in assay [1] is 64.7% [50 µM]; in assay [2], 30.5% [50 µM]; in assay [3], 55.4% [50 µM]; in [4], 68.7% [50 µM]; in assay [5], 89.1% [50 µM]; in [6] it was 72.5% [50 µM]. The growth in assay [7] was 37.2% [50 µM]; in [8] it was 69.2% [50 µM]; in [9] it was 44.9% [50 µM]; in assay [10] it was 64.7% [50 µM].

On to `COc1ccccc1/C=C/C(=O)/C=C/c1ccccc1O`, for which the growth in assay [1] is -31.2% (active); in assay [2] it was -6.29% (active); in assay [3], -3.21% (active); in assay [4], 4.57% (active); in assay [5] it was -75.8% (active); in assay [6] it was 1.68% (active). Moreover, the growth in [7] was -37.4% (active); in assay [8], -63% (active); in assay [9], 69.7%; in assay [10], -31% (active).

In the case of `Clc1ccc(Nc2nc(Nc3ccccc3)nc(Nc3ccc(-c4cc(-c5ccc(Cl)cc5)on4)cc3)n2)cc1`, the growth in assay [1] was 32.6%; in assay [2] it was 40.2%; in [3], 64.5%; in assay [4], 60.5%; in [5], 74.6%; in assay [6] it was 61.7%. Besides, the growth was 54% in assay [7], 54.2% in assay [8], 70.1% in assay [9] and 41.4% in assay [10].

Regarding `NC(=O)c1nc2c([nH]c1=O)CCCC2`, the growth in assay [1] is 108%; in assay [2], 92.2%; in [3], 101%; in assay [4], 118%; in assay [5] it was 97.6%; in [6], 101%. In addition, the growth in assay [7] was 103%; in [8] it was 96.6%; in [9], 109%; in assay [10], 122%.

On to `COC(=O)c1c2c(c(C)[n+]([O-])c1C)C(=O)C=C(NCc1ccc(Cl)cc1)C2=O`, for which the growth in [1] was -83.7% (active); in [2] it was 1.55% (active); in assay [3], -95% (active); in assay [4] it was -20.7% (active); in assay [5] it was -31.7% (active); in assay [6], 0.305% (active). In addition, the growth in [7] is -59.7% (active); in [8], -89.8% (active); in assay [9], -84.7% (active); in [10] it was -85.5% (active).

On to `COc1ccc(C2SC(C)C(=O)N2CCc2cccs2)cc1OC` (stereo not given), for which the growth in assay [1] is 93.3%; in assay [2], 62.3%; in [3], 119%; in assay [4], 73.2%; in assay [5] it was 86.1%; in assay [6] it was 89.2%. For the same compound, the growth in assay [7] was 75.5%; in assay [8] it was 94.1%; in assay [9], 75.7%; in [10], 121%.

For the compound `O=C(CCc1nnc2sc(-c3ccccc3)nn12)c1nc2ccccc2[nH]1`, the growth in assay [1] was 106%; in assay [2], 5.84% (active); in assay [3], 93.7%; in assay [4], 97.2%; in [5], 107%; in assay [6] it was 116%. Further, the growth was 77.1% in assay [7], 78.9% in assay [8], 100% in assay [9] and 96.3% in [10].

Take `CC(=O)OC[C@]1(C)C=C2C(=O)[C@](C)(O)C3(CC3)C(C)=C2[C@H]1OC(C)=O`: the growth in [1] is 16.7%; in assay [2], 93.1%; in assay [3], 111%; in [4], 93.2%; in [5], 3.69% (active); in assay [6] it was 69.4%. Besides, the growth was 83% in assay [7], 95.2% in [8], 106% in assay [9] and 88.2% in [10].

On to `O=C1C(N2CCOCC2)=Cc2cccc3cccc1c23`, for which the growth was 104% in assay [1]; 30.8% in assay [2]; 113% in assay [3]; 106% in assay [4]; 99.3% in assay [5]; 93.8% in [6]. In addition, the growth is 112% in assay [7], 97.5% in assay [8], 101% in assay [9] and 104% in assay [10].
